# Test results: the supplement of paper PMC10127200
# System: HEPG2
# Experiment: Euclidean distance of Cell Painting phenotypic profile (signed KS, 77 features) to DMSO centroid (dimensionless distance); 5 or 10 uM (library dependent); higher = stronger phenotypic change vs DMSO (phenoactivity)
# Conditions: 48 h
# In short: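 Library compounds were applied at 10 or 5 uM, depending on the library, with 0.1% DMSO final, for 48 h to five cancer lines and a healthy fibroblast line. After staining, cells were imaged confocally at 20X across 9 fields per well, and Harmony extracted 77 features, each scored as a signed Kolmogorov-Smirnov statistic against vehicle wells on the same plate. Phenoactivity is the Euclidean distance between each profile and the median vehicle profile, with profiles first plate-position corrected, correlation-weighted and averaged over replicates at the top dose.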
row,Compound,Euclidean distance
1,CN(C)Cc1ccc(-c2nc3cccc4c3n2CCNC4=O)cc1,1.62
2,COc1ccc(-c2cc(=S)ss2)cc1 [Anethole trithione],0.61
3,CC(C)C(=O)c1c(C(C)C)nn2ccccc12 [Ibudilast],0.459
4,CC[C@H]1OC(=O)[C@H](C)[C@@H](O[C@H]2C[C@@](C)(OC)[C@@H](O)[C@H](C)O2)[C@H](C)[C@@H](O[C@@H]2O[C@H](C)C[C@H](N(C)C)[C@H]2O)[C@](C)(O)C[C@@H](C)/C(=N\OCOCCOC)[C@H](C)[C@@H](O)[C@]1(C)O [Roxithromycin],0.654
5,O=C(O)Cc1ccccc1Nc1c(Cl)cccc1Cl [Diclofenac Sodium],0.995
6,O=NN(CCCl)C(=O)NCCCl [Carmustine],0.515
7,C[C@]1(O)C[C@@H](c2nc(-c3ccc4ccc(-c5ccccc5)nc4c3)c3c(N)nccn32)C1 [OSI-906 (Linsitinib)],1.12
8,N=C(N)c1ccc(OCCCCCOc2ccc(C(=N)N)cc2)cc1 [Pentamidine],2.12
9,CC(C)OC(=O)CCC/C=C\C[C@@H]1[C@@H](/C=C/[C@@H](O)COc2cccc(C(F)(F)F)c2)[C@H](O)C[C@@H]1O [Travoprost],1.07
